Measured values as given in PubChem BioAssay (NCI).
Compounds without any hit were thinned out: in the full panel of roughly 83,000, 20% have a hit.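 Values shown are percent growth following 48 h exposure of cells in 96-well plates to a single concentration of compound; below 10 was considered active.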 Unmarked numbers belong to inactive results. The source made the active and inactive calls.

Tests used:
Test in all cases: NCI-60 one-dose screen, 48 h (100 = growth as untreated, 0 = no growth, -100 = all killed)
Conditions in all cases: 10 µM
[1] = test system: NCI-H23 lung
[2] = test system: NCI-H226 lung
[3] = test system: NCI-H322M lung
[4] = test system: HOP-62 NSCLC
[5] = test system: NCI-H460 lung
[6] = test system: HOP-92 NSCLC
[7] = test system: NCI-H522 lung
[8] = test system: A549/ATCC NSCLC
[9] = test system: 786-0 renal
[10] = test system: COLO 205 colon
[11] = test system: DU-145 prostate
[12] = test system: K-562 leukemia
[13] = test system: MALME-3M melanoma
[14] = test system: MDA-MB-231 breast
[15] = test system: RXF 393 renal
[16] = test system: SF-268 CNS
[17] = test system: SF-295 CNS
[18] = test system: SF-539 CNS
[19] = test system: UACC-257 melanoma
[20] = test system: M14 melanoma

SMILES	growth [1]	growth [2]	growth [3]	growth [4]	growth [5]	growth [6]	growth [7]	growth [8]	growth [9]	growth [10]	growth [11]	growth [12]	growth [13]	growth [14]	growth [15]	growth [16]	growth [17]	growth [18]	growth [19]	growth [20]
CCCCCCCCCCCCCCCCCCCC(=O)NCCc1c[nH]c2ccc(O)cc12	103%	87.6%	114%	144%	101%	148%	-13.2% (active)	90.8%	100%	147%	105%	74.5%	120%	78%	115%	91.6%	96.3%	60.8%	107%	101%
CC1=C(C(=O)OC(C)C)C(c2ccc(O)cc2)NC(=S)N1 (stereo unspecified)	98.8%	99.2%	102%	104%	124%	112%	93.1%	109%	95.7%	119%	100%	95.2%	105%	100%	97.3%	111%	96.6%	98.2%	121%	97%
O=C1NC(=NC2CCCCCC2)N/C1=C\c1ccc2ncoc2c1	19.2%	14.9%	24.5%	36.8%	20.2%	51.3%	12.6%	17%	40.6%	9.19% (active)	31.1%	38.1%	66.4%	50.9%	-8.82% (active)	35%	47.5%	-2.22% (active)	48.7%	64.4%
O=C(Nc1ccc(I)cc1F)c1cc(-c2ccc(F)cc2F)ccc1O	-22% (active)	-7.15% (active)	6.19% (active)	-10.6% (active)	2% (active)	-26.3% (active)	-9.59% (active)	9.86% (active)	16.7%	-35.6% (active)	21.5%	7.69% (active)	-21.4% (active)	-1.69% (active)	-9.21% (active)	8.16% (active)	-37.7% (active)	0.0441% (active)	-7.17% (active)	28.8%
COc1ccc(-c2ccc(/C=N/NC(=O)c3[nH]c4ccc(Br)cc4c3-c3ccccc3)s2)cc1	68.8%	105%	92.3%	96.1%	27.7%	120%	82.9%	71.9%	112%	97.6%	104%	87.6%	115%	59.5%	74.2%	60%	71.6%	71.7%	106%	106%
Cc1ccc(/C=C/C(=O)c2ccc(S(=O)(=O)NCCNc3nc(Nc4ccc(F)cc4)nc(N(C)C)n3)cc2)cc1	36.5%	-1.6% (active)	48.5%	56.2%	0.319% (active)	-18.2% (active)	71.3%	41.3%	-32% (active)	35.4%	30%	12.2%	69.1%	38.6%		34.6%	37.7%	41.6%	61.2%	14.6%
O=c1[nH]c2ccccc2cc1CSc1ccc(Nc2nccc(-c3ccc(C(F)(F)F)cc3)n2)cc1	35.3%	-27.2% (active)	23.8%	-14% (active)	2.12% (active)	-1.46% (active)	28.3%	-16.8% (active)	-49.7% (active)	18%	32.3%	54.9%	6.21% (active)	11.9%		40.4%	-62.6% (active)	12%	90%	80.1%
COc1ccc(/C=C/C(=O)c2ccc(NC(=O)CN3C(=O)NC(C)(c4ccccc4)C3=O)cc2)cc1 (stereo unspecified)	83.8%	80.3%	105%	95.1%	102%	120%	86.8%	85.9%	81.2%	106%	87.7%	60.2%	90.5%	87%		67.3%	76.1%	80%	92.4%	87.9%
C/C(=N\N=C\c1ccc(Cl)c([N+](=O)[O-])c1)c1ccc2c(c1)Nc1ccccc1S2	18.2%	-25.2% (active)	50%	47.5%	1.22% (active)	32.6%	33.2%	60.2%	52.1%	32.1%	28.1%	38.6%	-3.5% (active)	32.4%		47.3%	42.7%	12.8%	51.2%	62.6%
CN(C(=O)c1ccc(C(C)(C)C)cc1)c1sc2c(c1C#N)CCC(=O)C2	-29.1% (active)	62.6%	88.4%	34.6%	35.6%	21.9%	-45.8% (active)	91.5%	50.3%	80.7%	80.7%	11.7%	-6.14% (active)	-74.4% (active)		18.5%	-0.987% (active)	-86.1% (active)	97%	19.3%
O=S(=O)(Nc1ncccn1)c1ccc(-n2c(-c3ccccc3)nc(-c3ccccc3)c2-c2ccccc2)cc1	95.4%	87.8%	96.4%	100%	88.1%	109%	94.4%	89.7%	88%	130%	101%	92.6%	111%	87.7%		85%	65.9%	83.4%	118%	102%
CCOP(=O)(OCC)O[C@H]1CCC(=O)[C@@H]2[C@H]1[C@H]1C[C@@H]3[C@@]4(C)CCCC(C)(C(=O)OC)[C@@H]4CC[C@@]23C=C1C(C)C (stereo partly specified)	50.3%	48.9%	102%	76.8%	66.4%	46.8%	31.6%	49.7%	63.3%	47.6%	83.1%	30.1%	86.2%	67%		76.4%	69.1%	71.7%	41.8%	55.4%
CCCCSc1nc(Nc2ccc(/C(C)=N/NC(N)=S)cc2)c(C#N)c(-c2ccc(OC)cc2)n1	31.4%	-6.28% (active)	74.8%	54.4%	46.5%	-4.59% (active)	85.7%	47.4%	-71.5% (active)	125%	61.5%	78.2%	-39.6% (active)	-11.4% (active)		56.6%	69.7%	-55.4% (active)	74.9%	39.3%
COc1cnc2c(c1)C(=O)c1c-2n(CCCNCCO)c(=O)c2cc(OC)c(OC)cc12	3.38% (active)	15.4%	30.9%	12.1%	10.2%	54.4%	15.1%	43%	-11.9% (active)	15.4%	15.6%	26.8%	49%	19.2%		44%	6.94% (active)	-52.7% (active)	68.3%	23.1%
